The record followed here is PubChem BioAssay (NCATS).

Experiment [1] in a line: S16 Schwann cell PMP22 intronic element firefly luciferase assay (AID 624032). Also: nearly all actives have a fitted effect of over 30% in size. Also: potency is read from the fitted curve at half-maximal effect. The method in brief: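 Rat S16 Schwann cells stably carrying a PMP22 intronic element-driven Fluc reporter were seeded overnight, then exposed to compounds for 24 h at 37 °C. Luminescence was normalized to PTC124 (positive control) and DMSO (0% activity).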
A short description of experiment [2]: S16 Schwann cell PMP22 intronic element beta-lactamase assay (AID 624044; calls by dose curve; also: nearly all actives have a fitted effect of over 15% in size). The method, boiled down: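 Beta-lactamase reporter under a PMP22 intronic regulatory element in stable S16 rat Schwann cells; 24 h compound exposure. 460 nm blue signal normalized between DMSO (0%) and potassium clavulanate, with 535 nm FRET tracking viability; curves classed by r2 and response.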

Experiment [3] deals with 3D7. Nature of the experiment: qHTS profiling for inhibitors of Plasmodium falciparum proliferation (AID 504749). Also: nearly all actives have a fitted effect of over 60% in size. Also: potency is read from the fitted curve at half-maximal effect. Particulars: P. falciparum in erythrocytes, SYBR Green DNA, 72 h; series mostly up to 12.8 µM. The method, boiled down: (§1)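 Fluorescence of SYBR Green-bound parasite DNA, read at 485/535 nm, served as the growth measure. Infected erythrocytes were cultured with compound 72 h; artemisinin (0.29 uM) and DMSO wells defined the normalization range.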

The test system of experiment [4] is 7G8. Described as above. Particulars: P. falciparum in erythrocytes, SYBR Green DNA, 72 h; series mostly up to 12.8 µM. The method, boiled down: as §1
Experiment [5] relates to ATS95. The description is as above. The settings on record: P. falciparum in erythrocytes, SYBR Green DNA, 72 h; series mostly up to 12.8 µM. The method, boiled down:
as §1

In experiment [6] the test system is CP192. The description is as above. Particulars: P. falciparum in erythrocytes, SYBR Green DNA, 72 h; series mostly up to 28.7 µM. The method in brief:
as §1

For experiment [7], the system named is CP194. Described as above. Particulars: P. falciparum in erythrocytes, SYBR Green DNA, 72 h; series mostly up to 12.8 µM. The method, boiled down:
as §1

Experiment [8] has as its system CP215. Described as above. The settings on record: P. falciparum in erythrocytes, SYBR Green DNA, 72 h; series mostly up to 28.7 µM. The method in brief: as §1
The test system of experiment [9] is CP260. The experiment is described as above. The settings on record: P. falciparum in erythrocytes, SYBR Green DNA, 72 h; series mostly up to 12.8 µM. The method, boiled down:
as §1

The subject of experiment [10] is CP266. The description is as above. Particulars: P. falciparum in erythrocytes, SYBR Green DNA, 72 h; series mostly up to 28.7 µM. The method in brief:
as §1

Experiment [11] deals with CP268. The description is as above. Particulars: P. falciparum in erythrocytes, SYBR Green DNA, 72 h; series mostly up to 12.8 µM. The method in brief: as §1
Experiment [12] has as its system CP297. The experiment is described as above. The settings on record: P. falciparum in erythrocytes, SYBR Green DNA, 72 h; series mostly up to 12.8 µM. The method, boiled down: as §1
Experiment [13] deals with DIV14. Described as above. Particulars: P. falciparum in erythrocytes, SYBR Green DNA, 72 h; series mostly up to 12.8 µM. The method, boiled down:
as §1

Experiment [14] deals with DIV17. Described as above. Particulars: P. falciparum in erythrocytes, SYBR Green DNA, 72 h; series mostly up to 12.8 µM. The method, boiled down: as §1
Experiment [15] relates to GB4. Described as above. The settings on record: P. falciparum in erythrocytes, SYBR Green DNA, 72 h; series mostly up to 12.8 µM. The method in brief:
as §1

Experiment [16] relates to ICS. The description is as above. Particulars: P. falciparum in erythrocytes, SYBR Green DNA, 72 h; series mostly up to 12.8 µM. The method in brief: as §1
Experiment [17] deals with PAD. The experiment is described as above. The settings on record: P. falciparum in erythrocytes, SYBR Green DNA, 72 h; series mostly up to 12.8 µM. The method in brief:
as §1

Experiment [18] concerns TAB109. The description is as above. Particulars: P. falciparum in erythrocytes, SYBR Green DNA, 72 h; series mostly up to 12.8 µM. The method in brief: as §1
Experiment [19] concerns W2. Described as above. The settings on record: P. falciparum in erythrocytes, SYBR Green DNA, 72 h; series mostly up to 12.8 µM. The method in brief: as §1
In experiment [20] the test system is CP203. Described as above. The settings on record: P. falciparum in erythrocytes, SYBR Green DNA, 72 h; series mostly up to 12.8 µM. The method, boiled down: as §1

SMILES strings stand for the structures. Inconclusive results are not listed. Activity calls are given as the source filed them. Unless noted, calls follow the shape of the dose curve; as a rule, active = well fitted curve in the direction sought with a large enough effect; inconclusive = small, poorly fitted or top-dose-only effect, or another doubt; inactive = no such curve, though single readings can be large; an effect the other way counts as inactive or inconclusive.

As for `CC[C@]1(C)CC(=O)NC1=O`, the Potency result in [1], in [3], in experiment [4], in [5], in [6] and in experiment [7] was “inactive” each time. Moreover, the Potency entry in experiment [8], in [9], in experiment [10], in [11], in experiment [12] and in experiment [13] was “inactive” throughout. Moreover, the Potency entry in [14], in [15], in experiment [16], in experiment [17], in experiment [18] and in [19] was “inactive” throughout. In experiment [2], the call was inactive.
Regarding `CC[C@H](NC(C)C)[C@H](O)c1ccc(O)c(O)c1`, in experiment [1], the Potency was 11400 nM (active). The compound was classed as inactive in experiment [2]. Also, the Potency result in experiment [5], in [6], in experiment [7], in [20], in [8] and in experiment [10] was “inactive” in each case. Besides, the Potency result in experiment [11], in experiment [12], in experiment [17] and in experiment [18] was “inactive” each time.
Take `N[C@@H](CO)C(=O)NNCc1ccc(O)c(O)c1O`: the Potency entry in experiment [1], in [3], in experiment [4], in experiment [5], in experiment [6] and in experiment [7] was “inactive” in each case. Besides, the Potency result in [20], in experiment [8], in experiment [9], in experiment [10], in experiment [11] and in experiment [12] was “inactive” in each case. The Potency entry in experiment [13], in [14], in experiment [15], in experiment [16], in experiment [17] and in experiment [18] was “inactive” each time. Besides, the outcome in [2] was inactive.
`CC(C)(C)NC[C@H](O)c1cc(O)cc(O)c1`: the Potency result in [3], in [4], in experiment [5], in experiment [6], in experiment [7] and in [20] was “inactive” throughout. Moreover, the Potency entry in experiment [8], in experiment [9], in experiment [10], in [11], in experiment [12] and in experiment [14] was “inactive” each time. Further, the Potency result in experiment [15], in experiment [16], in experiment [17] and in [19] was “inactive” throughout.
With `CC1(C)O[C@@H]2C[C@H]3[C@H]4C[C@H](F)C5=CC(=O)C=C[C@@]5(C)[C@@H]4[C@H](O)C[C@]3(C)[C@]2(C(=O)CO)O1`, the Potency result in [1], in experiment [3], in [4], in experiment [5], in experiment [6] and in experiment [7] was “inactive” each time. In addition, the Potency entry in experiment [20], in experiment [8], in experiment [9], in [10], in experiment [11] and in [12] was “inactive” each time. The Potency result in experiment [13], in experiment [14], in [15], in experiment [16], in experiment [17] and in experiment [18] was “inactive” in each case. Further, the Potency result in experiment [19] is “inactive”. In addition, the call in [2] was inactive.
For the compound `C[C@@H](C(=O)O)c1ccc(C(=O)c2cccs2)cc1`, the Potency result in [1], in experiment [3], in [4], in experiment [5], in [6] and in experiment [7] was “inactive” in each case. In addition, the Potency entry in experiment [20], in experiment [8], in [9], in [11], in [12] and in experiment [13] was “inactive” each time. In addition, the Potency entry in experiment [14], in experiment [15], in [16], in experiment [17], in experiment [18] and in experiment [19] was “inactive” throughout. Further, the compound was classed as inactive in [2].
For the compound `CC(C)(O/N=C(\C(=O)N[C@@H]1C(=O)N2C(C(=O)[O-])=C(C[n+]3ccccc3)CS[C@@H]12)c1csc(N)n1)C(=O)O`, the Potency result in experiment [1], in experiment [3], in experiment [4], in [5], in experiment [6] and in experiment [7] was “inactive” in each case. Moreover, the Potency result in experiment [20], in experiment [8], in [9], in experiment [10], in experiment [11] and in experiment [12] was “inactive” in each case. In addition, the Potency result in experiment [13], in experiment [14], in experiment [15], in experiment [16], in experiment [17] and in experiment [18] was “inactive” each time. In experiment [19], the Potency entry was “inactive”.
On to `CC(=O)O[C@@H](C)C[N+](C)(C)C`, for which the Potency entry in experiment [1], in experiment [3], in [4], in experiment [6], in [7] and in experiment [20] was “inactive” each time. The Potency result in [9], in [10], in experiment [11], in experiment [12], in experiment [13] and in experiment [14] was “inactive” in each case. Also, the Potency entry in experiment [15], in experiment [16], in experiment [18] and in experiment [19] was “inactive” throughout. The compound was classed as inactive in experiment [2].
For the compound `Cn1c(=O)c2c(ncn2C[C@@H](O)CO)n(C)c1=O`, the Potency entry in experiment [1], in experiment [3], in experiment [4], in experiment [5], in experiment [6] and in experiment [7] was “inactive” throughout. In addition, the Potency result in experiment [20], in experiment [8], in experiment [9], in [10], in [11] and in [12] was “inactive” throughout. Besides, the Potency result in [13], in [14], in experiment [15], in experiment [16], in [17] and in experiment [18] was “inactive” throughout. In addition, in experiment [19], the Potency result was “inactive”. The outcome in experiment [2] was inactive.
Regarding `C/C=C\C(=O)N(CC)c1ccccc1C`, the Potency result in experiment [1], in experiment [3], in experiment [4], in experiment [5], in [7] and in experiment [20] was “inactive” each time. The Potency entry in experiment [8], in [9], in experiment [10], in experiment [11], in experiment [12] and in [13] was “inactive” in each case. The Potency entry in [14], in experiment [15], in experiment [16], in experiment [17], in experiment [18] and in experiment [19] was “inactive” throughout. The compound was classed as inactive in [2].
Turning to `CCN(CC)CCC[C@H](C)Nc1c2ccc(Cl)cc2nc2ccc(OC)cc12`, in experiment [2], the compound was classed as inactive. The Potency was 89.1 nM (active) in experiment [3]; 282 nM (active) in experiment [4]; 631 nM (active) in experiment [5]; 478 nM (active) in experiment [6]; 1510 nM (active) in experiment [7]; 2130 nM (active) in [20]. Besides, the Potency in experiment [8] was 1690 nM (active); in experiment [9] it was 501 nM (active); in [10], 1510 nM (active); in experiment [11], 478 nM (active); in experiment [12], 536 nM (active); in experiment [13], 478 nM (active). The Potency is 536 nM (active) in experiment [14]; 379 nM (active) in [15]; 158 nM (active) in experiment [16]; 398 nM (active) in experiment [17]; 501 nM (active) in experiment [18]; 338 nM (active) in [19].
For `CCN[C@@H]1C[C@H](C)S(=O)(=O)c2sc(S(N)(=O)=O)cc21`, the Potency result in experiment [1], in [3], in [4], in experiment [5], in experiment [6] and in experiment [7] was “inactive” each time. Also, the Potency entry in experiment [20], in [8], in [9], in [10], in experiment [11] and in experiment [12] was “inactive” throughout. For the same compound, the Potency result in experiment [13], in [14], in experiment [15], in experiment [16], in experiment [17] and in experiment [18] was “inactive” each time. The Potency result in experiment [19] is “inactive”. Moreover, the compound was called inactive in experiment [2].
